{
  "source": "the supplement of paper PMC11417369",
  "note": "± gives the standard deviation of the averaged measurements. The full ranking holds about 25,000 sequences; the median of “ln(normalized median fluorescence intensity)” is about 10, and the highest 2% start at about 12. This is one part of a sample in which the highest values are shown more often than they occur.",
  "data": [
    {"test_system": "PfAP2-G AP2 domain (GST-tagged)", "assay": "gcPBM binding intensity (ln(normalized median fluorescence intensity)); higher = stronger DNA binding", "procedure,_shortened": "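In this array assay, P. falciparum DNA-binding domains with a GST tag, expressed in E. coli, were applied for 1 h to primer-extended double-stranded 36-bp intergenic genomic probes and negative controls on an Agilent 4 × 180k array. Bound protein was visualised with Alexa488 anti-GST antibody at 488 nm. Binding intensity is the highest Masliner-normalised natural-log median intensity across replicate spots of either probe orientation.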", "values": [
      {"sequence": "TAGGGTAGTTATAATTGTACTTTTCTCCAAAAAAAA [XGTACX_site7321]", "gcPBM binding intensity (ln)": "11.3 ± 0.81"},
      {"sequence": "TTTTGGATGAACAGTACATGCAAAAACAAACTTGTA [TGCATGCA_site16]", "gcPBM binding intensity (ln)": "10.8 ± 0.37"},
      {"sequence": "AAAAAAAAAAAAAAAAGTACAAGCATTGCGTTTTAA [XGTACX_site6075]", "gcPBM binding intensity (ln)": "11.5 ± 0.83"},
      {"sequence": "TATATATATATATATAGTACATATTAATTAATTTAT [XGTACX_site8198]", "gcPBM binding intensity (ln)": "10.8 ± 0.63"},
      {"sequence": "AATTTAATATAATGCACACATAAAAAAAAAATCAAA [CACACA_site1]", "gcPBM binding intensity (ln)": "10.1 ± 0.18"},
      {"sequence": "ACATACATACATACATACATACATACATACATACAT [XGTACX_negctrl_site315]", "gcPBM binding intensity (ln)": "10.6 ± 0.57"},
      {"sequence": "TATGATTTTTATATATGTACGTATGGTGTTTTACAA [XGTACX_site6100]", "gcPBM binding intensity (ln)": "11.3 ± 0.53"},
      {"sequence": "AATATAAATAAAAAATTGATTTCTTTAAAAAGGTAT [CACACA_negctrl_site1038]", "gcPBM binding intensity (ln)": "9.67 ± 0.18"},
      {"sequence": "TCTTCATTTTTATGTGCATGTAAAATTTTTTTTTTT [TGCATGCA_site963]", "gcPBM binding intensity (ln)": "10.2 ± 0.19"},
      {"sequence": "GTAAGATTTCTTGTTGCATGCGGTAAAAAGTAAAAT [TGCATGCA_site469]", "gcPBM binding intensity (ln)": "10.6 ± 0.41"},
      {"sequence": "TTATATTTATTTATTTGTACATATTTTTTTTTATAT [XGTACX_site1669]", "gcPBM binding intensity (ln)": "11.2 ± 0.67"},
      {"sequence": "ACATTCATAAAAAAAAGTACATTTTTTATAAAAGAA [XGTACX_site6197]", "gcPBM binding intensity (ln)": "11.4 ± 0.75"},
      {"sequence": "ATTAAGTTCAAATGTAGTACGTGTAAAAAAAAAAAA [XGTACX_site1578]", "gcPBM binding intensity (ln)": "11.4 ± 0.83"},
      {"sequence": "AACATATAAATGATATGTACACACATTTATATATAT [XGTACX_site7364]", "gcPBM binding intensity (ln)": "11.4 ± 0.53"},
      {"sequence": "TTAAGAATATCTTAGAGTACATTTTATCATCTTAAA [XGTACX_site8298]", "gcPBM binding intensity (ln)": "11 ± 0.68"},
      {"sequence": "TTTTGTTGAAAAGTAAGATATTCCAACATGTTTTTA [CACACA_negctrl_site391]", "gcPBM binding intensity (ln)": "9.88 ± 0.014"},
      {"sequence": "TATATATACATACGTACACACAAATATTAAAATATA [CACACA_site1951]", "gcPBM binding intensity (ln)": "11.5 ± 1.1"},
      {"sequence": "TATTTATATAGGTATACACACATACAAATATGTAAA [CACACA_site7705]", "gcPBM binding intensity (ln)": "10 ± 0.28"},
      {"sequence": "CAACATTTGATAAACACACAGAAGTATAAATATATA [CACACA_site2365]", "gcPBM binding intensity (ln)": "10.24 ± 0.035"},
      {"sequence": "TAAATACATAGATGTACACACATTACAGATGTACAT [CACACA_site4692]", "gcPBM binding intensity (ln)": "11.7 ± 0.98"},
      {"sequence": "GTTACAGAGAATGTTGTGCACATATCAATAATATAT [GTGCAC_site9671]", "gcPBM binding intensity (ln)": "10.5 ± 0.28"},
      {"sequence": "AACTTCTTTTTTATAACACACAAAATATAAATACAA [CACACA_site4313]", "gcPBM binding intensity (ln)": "10.2 ± 0.43"},
      {"sequence": "AAAAGAATTTGAAGTCGTACAATATCTATTATATGA [XGTACX_site8275]", "gcPBM binding intensity (ln)": "11.2 ± 0.78"},
      {"sequence": "TTTTCATGTTGTAAAGCATGCTTTACTCATAAAAAA [TGCATGCA_site917]", "gcPBM binding intensity (ln)": "9.95 ± 0.23"},
      {"sequence": "TATATCTCTTTATTCACACATACGTTTTAAAATAAT [CACACA_site5542]", "gcPBM binding intensity (ln)": "10.2 ± 0.13"},
      {"sequence": "CACAAACAAAAACACACACACACACCGACAAAAATG [CACACA_site5362]", "gcPBM binding intensity (ln)": "10.5 ± 0.38"},
      {"sequence": "TAAATAGATGTTTTATGTACGTATAAATAAAAAAAA [XGTACX_site3412]", "gcPBM binding intensity (ln)": "11.7 ± 0.88"},
      {"sequence": "ATGGAAATATATACATGTACATAAATATATATATAT [XGTACX_site8391]", "gcPBM binding intensity (ln)": "11.2 ± 0.61"},
      {"sequence": "AAAAAAAAAAAAAAAGGTACACAAATACGTCCTGCA [XGTACX_site3354]", "gcPBM binding intensity (ln)": "11.5 ± 0.74"},
      {"sequence": "TTGTAATATCTTGTCACACATATATATATATATATA [CACACA_site4937]", "gcPBM binding intensity (ln)": "10.1 ± 0.26"},
      {"sequence": "TATTATATATAATATTGTACATTAAAATATTAAAGA [XGTACX_site3698]", "gcPBM binding intensity (ln)": "10.9 ± 0.67"},
      {"sequence": "TAATTGTACGCCAATACACACAGAATTAGAATGTAG [CACACA_site102]", "gcPBM binding intensity (ln)": "11.8 ± 1.3"},
      {"sequence": "TGGTCTTTTAAACAAAAATATAAATTTTTAAATATG [CACACA_negctrl_site392]", "gcPBM binding intensity (ln)": "9.94 ± 0.23"},
      {"sequence": "TATATATATATATGTTGTACAAAAATGTAAAATATA [XGTACX_site7761]", "gcPBM binding intensity (ln)": "11.1 ± 0.57"},
      {"sequence": "AAGATAAAATTATGTAGTACAAAAAAAAATAAAAAA [XGTACX_site139]", "gcPBM binding intensity (ln)": "11.7 ± 0.91"},
      {"sequence": "AAGTTTTATTTAAATTGTACTAAAATTTTTATATTA [XGTACX_site7065]", "gcPBM binding intensity (ln)": "11 ± 0.69"},
      {"sequence": "TATAAATATAAATATACACACATATATTTATTTATA [CACACA_site6890]", "gcPBM binding intensity (ln)": "9.645 ± 0.078"},
      {"sequence": "AATTCTTTTTTCAACACACACACACCCGAAAATATA [CACACA_site3111]", "gcPBM binding intensity (ln)": "10.3 ± 0.28"},
      {"sequence": "AGATATTAAAACGTTACACACATTTATATATCTTCT [CACACA_site908]", "gcPBM binding intensity (ln)": "9.74 ± 0.2"},
      {"sequence": "TCTTCACCACGTGGAAGTACATAAAAAGATACACAA [XGTACX_site4747]", "gcPBM binding intensity (ln)": "11.4 ± 0.93"},
      {"sequence": "TATATAAAGCATTGTAGTACTACCAATATTTTTTTT [XGTACX_site3523]", "gcPBM binding intensity (ln)": "11.6 ± 1"},
      {"sequence": "GTATATATTTAAACACGTACACAAAACCCAAAAAAT [XGTACX_site8110]", "gcPBM binding intensity (ln)": "11.8 ± 0.96"},
      {"sequence": "ATAGGCAAAAAGTGTACACATTCATTTATATAAATA [CACACA_site4480]", "gcPBM binding intensity (ln)": "11.7 ± 0.79"},
      {"sequence": "AAAAAAAAAAAAAGATGTACATATATTTTTATTATA [XGTACX_site654]", "gcPBM binding intensity (ln)": "11.4 ± 0.96"},
      {"sequence": "CTTCCTTAGGAATGTACACACATATAAAATATGTTG [CACACA_site6355]", "gcPBM binding intensity (ln)": "11.4 ± 0.84"},
      {"sequence": "ATAACTTTATTTTCCTGTACACACATTTGACATATT [XGTACX_site7192]", "gcPBM binding intensity (ln)": "11.4 ± 0.73"},
      {"sequence": "ATATATATAATTTGTACACACAAATATGCATATATA [CACACA_site3432]", "gcPBM binding intensity (ln)": "11.3 ± 0.98"},
      {"sequence": "AAATTAAAATAAAATAGTACATATATTTATATTTTT [XGTACX_site1687]", "gcPBM binding intensity (ln)": "11.1 ± 0.69"},
      {"sequence": "GATGATGTTTATTTGTGTACATATTAATACTTAATA [XGTACX_site1902]", "gcPBM binding intensity (ln)": "11.4 ± 0.82"},
      {"sequence": "TAATTATTTCGTATATTTGAATGGTACATGCTTATA [CACACA_negctrl_site1178]", "gcPBM binding intensity (ln)": "10.7 ± 0.6"},
      {"sequence": "ATATAGTAAATTGGTAGTACATAAAATGATTTTATG [XGTACX_site4143]", "gcPBM binding intensity (ln)": "11.6 ± 0.95"},
      {"sequence": "CTTATACTTCTACATCGTACAAAAGATGGTATAATT [XGTACX_site2698]", "gcPBM binding intensity (ln)": "10.8 ± 0.43"},
      {"sequence": "ATATATATAATATAGGTGCACTACTTATTTAAAAAA", "gcPBM binding intensity (ln)": "10.5 ± 0.36"},
      {"sequence": "CACAGACACCCATACACACACATACCCATATATATA [CACACA_site5023]", "gcPBM binding intensity (ln)": "10.4 ± 0.26"},
      {"sequence": "AACCATAAAAAGTGTACACATATAAAAAATATGGAA [CACACA_site4199]", "gcPBM binding intensity (ln)": "11.7 ± 1.1"},
      {"sequence": "ATATAATTACCATATGGTACACACATATATATATGT [XGTACX_site7393]", "gcPBM binding intensity (ln)": "11.3 ± 0.62"},
      {"sequence": "TCCTCGCGTAATACTTTTCAAATAAAAAAAATAAAA [TGCATGCA_negctrl_site403]", "gcPBM binding intensity (ln)": "10.5 ± 0.48"},
      {"sequence": "ATATATATGGTCATTTGTACATATCGTGAGAGCTGC [XGTACX_site4117]", "gcPBM binding intensity (ln)": "11 ± 0.49"},
      {"sequence": "TGCAATATATCAAAGTGTACATGCAATAAAAAAAAA [XGTACX_site652]", "gcPBM binding intensity (ln)": "11.1 ± 0.71"},
      {"sequence": "AAACAACATGGACACGCACACACAAAAAAAGCATGC [CACACA_site73]", "gcPBM binding intensity (ln)": "11 ± 0.48"},
      {"sequence": "TTTTTTATTTGACAAGCACACACTTAAATATATATA [CACACA_site3358]", "gcPBM binding intensity (ln)": "10.2 ± 0.33"},
      {"sequence": "TATATATTCATGTGTACACACAAAAAAAAATAAAGT [CACACA_site2207]", "gcPBM binding intensity (ln)": "11.7 ± 0.9"},
      {"sequence": "ATGTATATATTTTTATGTACATATTTTTAATTTATA [XGTACX_site2982]", "gcPBM binding intensity (ln)": "11.4 ± 0.87"}
    ]}
  ]
}
